# Assay results as given in PubChem BioAssay AID2315 (National Center for Advancing Translational Sciences (NCATS), 2010).
# The whole screen tested about 290,000 compounds, of which about 27,000 (9.3%) were called active. What follows is part of a selection rich in actives, with near analogues and random picks from the rest. Unmarked numbers belong to inactive results. Cut-off read from the data, not from the text of the source: active = inhibition mostly above about 28% (no sharp cut-off); inactive = mostly below about 43%.
# Experiment: A qHTS for Small Molecule Inhibitors of Shiga Toxin; note: 0% is about no effect
# Conditions: Vero cells, Shiga toxin protein synthesis inhibition reporter; at 38.7 µM, active compounds read high
row,Compound,inhibition
1,O=C(COC(=O)c1ccccc1)Nc1ccccc1Sc1ccccc1,-9.76%
2,Cc1cc2ncn(CCCCOc3ccccc3)c2cc1C,-3.93%
3,COc1ccccc1-c1cnn2c(N3CCOCC3)cc(C)nc12,87.6% (active)
4,O=C(COc1ccc(Cl)cc1)NCCC1=CCCCC1,19.6%
5,COc1ccc(CSc2nnnn2-c2ccc(O)cc2)cc1F,19.9%
6,Cc1ccc(NC(=O)NC(=O)CSc2nnc(-c3ccc(OC(F)F)cc3)n2N)c(C)c1,12.9%
7,Cc1sc2ncn(CC(=O)NCCN(C)C)c(=O)c2c1S(=O)(=O)N1CCC(C)CC1,106% (active)
8,CC(=O)N1c2ccc(S(=O)(=O)N3CCCC(C(=O)NCc4ccc(Cl)cc4)C3)cc2CC1C (stereo unspecified),8.69%
9,CCOC(=O)c1c(C)[nH]c(C(=O)NCCN2CCOCC2)c1C,2.41%
10,O=C(Nc1ccccc1)N1CCN(C(=O)Nc2ccccc2)CC1,14.4%
11,NC(=O)C(Cc1ccccc1)NC(=O)C12CC3CC(CC(C3)C1)C2 (stereo unspecified),-10.9%
12,CCN(CC)S(=O)(=O)c1ccc(N2CCCC2)c(NS(=O)(=O)c2cccs2)c1,21%
13,COc1cc(/C=N/NC(=O)c2cc(C)n(-c3ccc(F)cc3)c2C)cc(OC)c1O,43.1% (active)
14,O=C(COC(=O)c1ccc(F)cc1)NCCCc1ccccc1,-1.67%
15,COCCn1c(SCC(=O)N2CCCCCC2)nc2c(c1=O)SCC2,-16.9%
16,O=C(CSc1ncccn1)N1CCCC1,15.5%
17,O=C(NCc1ccco1)/C(=C/c1ccco1)NC(=O)c1ccccc1,-2.21%
18,Cc1cc(-c2n[nH]c(=S)n2/N=C/c2ccco2)n[nH]1,-9.01%
19,CC(=O)c1cccc(NC(=S)N2CCCC2)c1,12.2%
20,COc1ccc2c(Cl)c(C(=O)NCc3ccco3)sc2c1,93.2% (active)
21,O=C(CC1NCCNC1=O)Nc1cc(Cl)cc(Cl)c1 (stereo unspecified),-12.8%
22,CCOCCCn1c(SCC(=O)Nc2cc(OC)ccc2OC)nc2ccccc2c1=O,-1.05%
23,COC(=O)c1c(NC(=O)c2ccc(S(=O)(=O)N3CCOCC3)cc2)sc2c1CCN(C(C)C)C2,-17.4%
24,COc1ccc2c(CC(=O)N3CCc4cc(OC)c(OC)cc4C3)coc2c1,-3.55%

row,Compound,inhibition
1,Cc1ccc(/C([O-])=C(/C(=S)NCc2ccco2)[n+]2ccccc2)cc1[N+](=O)[O-],-8.48%
2,Cc1ccccc1C(CC(=O)c1cccs1)C(C#N)C#N (stereo unspecified),60.4% (active)
3,CCNS(=O)(=O)c1ccc(CCC(=O)N2CCN(c3ccc(OC)cc3)CC2)cc1,13.1%
4,CN=C1S/C(=C\c2c(OC)cc(OC)cc2OC)C(=O)N1C,-8.5%
5,CCOC(=O)C1(Cc2ccccc2C)CCCN(C(=O)CN2C(=O)CSC2=O)C1 (stereo unspecified),78.9% (active)
6,Cc1cccc(C)c1OC(=O)CSc1nnc(-c2ccccc2)o1,-1.97%
7,O=C(CNC(=O)c1ccc(-c2ccccc2)cc1)OCc1ccc(Cl)cc1,-7.89%
8,COc1ccc(-c2noc(C(C)NS(=O)(=O)c3ccc(NC(C)=O)cc3)n2)cc1 (stereo unspecified),-7.2%
9,CSc1ccccc1NC(=O)c1cc(C2CC2)on1,19.8% (active)
10,COc1ccc(-c2cn3ccsc3n2)cc1,43.6% (active)
11,COc1ccc(CN2CCCC(N3CCc4ccccc4C3)C2)c(O)c1 (stereo unspecified),-7.05%
12,CCOc1ccc(C(=O)Nc2ccc(CN3CCOCC3)cc2)cc1Cl,9.47%
13,Cc1ccc(C(=O)NNC(=O)c2cc3cc4ccccc4nc3s2)cc1,-14.9%
14,Cc1ccc(F)cc1NC(=O)c1ccc2c(c1)OCO2,43.8% (active)
15,FC(F)(F)c1nnc2sc(-c3ccco3)nn12,7.08%
16,C=CCSc1nc2c(c(=O)[nH]c(=O)n2C)n1Cc1ccccc1,-6.62%
17,COc1ccccc1CCNC(=O)C1CCN(C(=O)/C=C/c2ccccc2)CC1,39.9%
18,O=C(N/N=C/c1cccc(O)c1)c1cc2c(ccc3ccccc32)o1,6%
19,O=C(c1c(F)cccc1F)N1CCN(S(=O)(=O)c2ccc3c(c2)OCCO3)CC1,2.06%
20,COc1ccccc1CC(=O)Nc1ccc(F)cc1F,1.11%
21,COC(=O)c1ccc(Nc2ncnc3sccc23)cc1,42% (active)
22,CC1CN/C(=C\C(=O)c2ccc(Br)cc2)C(=O)N1 (stereo unspecified),67.3% (active)
23,CC(C)C(=O)Nc1ccc2c(c1)oc1ccccc12,105% (active)
24,COc1cccc(Cn2cc(/C=N/NC(=O)c3cc(O)cc(O)c3)c3ccccc32)c1,-3.1%

row,Compound,inhibition
1,O=C(NC1CCCC1)C(c1c(F)cccc1Cl)N(C(=O)c1csnn1)C1CC1 (stereo unspecified),-2.62%
2,COc1ccc(S(=O)(=O)N2CCN(C(=S)NCC3CCCO3)CC2)cc1OC (stereo unspecified),-11.6%
3,O=C(OCCN=C1NS(=O)(=O)c2ccccc21)c1cccc([N+](=O)[O-])c1,-7.24%
4,C(=N\Nc1ccc2ccccc2n1)/c1ccc2c(c1)OCO2,4.21%
5,CCn1c(SCC(=O)NC2CC2)nnc1-c1ccncc1,6.57%
6,CSCc1cc(N(C)C)nc(SCc2ccc(Cl)cc2Cl)n1,-20.3%
7,O=C(Cn1c(=S)nc2ccccn21)N1CCc2ccccc2C1,38.4%
8,CCn1c(SCC(=O)NC2CC2)nnc1-c1ccccc1OC,-5.24%
9,O=C(CCc1ccccc1)NNC(=O)COc1ccc(Cl)cc1,-14.5%
10,CC(C)NC(=O)N1CCN(c2ccncc2S(=O)(=O)N2CCCCC2)CC1,-38.7%
11,COc1cccc(/C=C/c2ccc3ccccc3n2)c1OC(C)=O,42.7% (active)
12,CC(C)C(=O)Nc1c(O)c2ccccc2[nH]c1=O,23.1%
13,COc1cc(/C=C2\C(=N)N3N=C(CC(=O)N4CCOCC4)SC3=NC2=O)cc(OC)c1OC,-7.7%
14,O=C(NC1CC1)C(Cc1ccccc1)NS(=O)(=O)c1ccccc1F (stereo unspecified),-4.61%
15,O=C(c1cc2cc(Br)cc(Br)c2oc1=O)N1CCOCC1,11.8%
16,CC(C)CNC(=O)CC(NCC(C)C)C(=O)O (stereo unspecified),-15%
17,Cc1ccc(NC(=S)NCCN2CCOCC2)cc1,-3.76%
18,COc1ccccc1CNC(=O)C1CCN(C(=O)[C@@H]2Cc3ccccc3CN2)CC1,13.3%
19,CCOC(=O)Cc1ncccc1C(=O)Nc1ccc(OC)cc1,6.55%
20,Cc1ccc(C(=O)NC23CC4CC(CC(C4)C2)C3)c(Cl)c1,6.22%
21,Cc1ccc(S(=O)(=O)NC2CCCCCC2)cc1C(N)=O,-3.95%
22,COc1cccc(NC(=S)NC(=O)c2c(Cl)c(C)nn2C)c1,14.4% (active)
23,O=C(NCc1ccccc1Cl)C1CCN(S(=O)(=O)c2cccc3nonc23)CC1,9.83%
24,COc1ccccc1CNS(=O)(=O)c1c(C)[nH]c(C)c1C(=O)N1CCCCC1,2.2%

row,Compound,inhibition
1,Cc1ccc(C(=O)OCC(=O)NC(=O)Cc2ccccc2)c(O)c1,-0.702%
2,CCC(C)NC(=O)CSC1=Nc2ccccc2C2=NC(CCC(=O)NCc3ccco3)C(=O)N12 (stereo unspecified),-9.08%
3,Cn1c(SCC(=O)c2ccc(F)cc2)nnc1-c1ccccn1,21.4%
4,COc1ccc(N2CCN(C3CCCCC3NS(=O)(=O)c3ccccc3)CC2)cc1 (stereo unspecified),-5.29%
5,Cc1ccc(NN=C2C(=O)OC(C)(C)OC2=O)c(C)c1,93.9% (active)
6,O=C(c1cn2ccccc2n1)N1CCc2c([nH]c3ccccc23)C1c1ccccn1 (stereo unspecified),13.1%
7,COc1ccc(NC(=O)c2ccc(C#CC(C)(C)O)cc2)cc1,28%
8,O=C(/C=C/Nc1ccc(S(=O)(=O)Nc2cnc3ccccc3n2)cc1)c1cccnc1,44.7% (active)
9,c1ccc(-n2nc3ccccc3n2)cc1,25.4% (active)
10,Cc1cccc(-c2noc(CCC(=O)NC3CCCC3)n2)c1,24.9%
11,COc1ccc(/C(C)=N/NC(=O)c2ccc3nc[nH]c3c2)cc1,-11.9%
12,CN(CC(=O)Nc1ccccc1F)CC(=O)Nc1ccccc1Br,13%
13,COc1cc(SC)ccc1C(=O)Nc1nc(C)cs1,-19.5%
14,CCn1cc(C(=O)N2CC(C)CC(C)C2)c(=O)c2cc(S(=O)(=O)N3CCCC3)ccc21 (stereo unspecified),-9.23%
15,CCOc1ccc(C(O)Cc2nc3ccccc3n2C)cc1 (stereo unspecified),61.7% (active)
16,CCC(=O)NC(=Nc1nc2ccccc2s1)NC(=O)CC,57.8% (active)
17,COc1cccc(C(=O)Nc2ccc(N3CCCC3)cc2)c1,47.9% (active)
18,c1cncc(-c2nnc3n2C2(CCCCC2)Cc2ccccc2-3)c1,-14.6%
19,COc1ccc(-c2cc(C(=O)n3cnc4ccccc43)c3ccccc3n2)cc1,6.77%
20,O=C(Nc1cnccn1)c1cccnc1,11%
21,CC(=O)Nc1ccc(Nc2c3ccccc3nc3ccccc23)cc1,-31.9%
22,CCCC(=O)Nc1c(O)c2ccccc2[nH]c1=O,25.5%
23,COC(=O)CSc1nc2ccccc2c(=O)n1Cc1ccccc1,-8.77%
24,COc1ccc(N2CCN(C(=O)c3cn(C)c4ccc(S(=O)(=O)N5CCOCC5)cc4c3=O)CC2)cc1,-3.12%
